Only some compounds are listed: those with a hit (about 12% of all), similar ones and a draw of the others.
Cav32 inh: blocks human Cav3.2 T-type calcium channel. 100,000 tested, 4% active. Cav3.2-expressing cells, Fluo-4 calcium fluorescence FDSS; hits give low values. B-score at 10 µM. AID 449739. O95180;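 active means single-dose well whose peak fluorescence ratio is a statistical outlier from its plate by either plate-standardised score or position-corrected B-score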
PostGolgi yeast: growth inhibition of a yeast mutant, post-Golgi transport screen; inhibition, % at 10 µM; post-Golgi transport phenotypic cell assay; AID 739; 98,000 tested, 0.9% active;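 further: yeast cells grown in 1536-well plates; yeast grown about 18 h at 30C before absorbance read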
DAT uptake mod: changed human dopamine transporter uptake under cocaine IC80 | Q01959 | LLC-PK1 hDAT cells, [14C]-dopamine uptake with cocaine IC80; actives deviate in either direction | B-score at 10 µM | 110,000 tested, 1.3% active | AID 449768;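 active means Z score or B-score, a plate-position-corrected score, falls beyond the plate's 99.7% confidence bounds, in either direction; inactive means both scores lie inside the 99.7% bounds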;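 further: scored against the spread of the other compound wells on the same plate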
PostGolgi ctrl: growth of the yeast control strain, post-Golgi counter-screen; efflux-deficient yeast background strain, growth absorbance A615, 16 h; inhibition, % at 10 µM; 98,000 tested, 5% active; AID 738
D1 mod: D1 dopamine receptor (human) allosteric modulation; HEK293 D1, CRE-luciferase, dopamine EC30 potentiation; actives deviate in either direction; B-score at 10 µM; 58,000 tested, 5.9% active;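 active means luminescence count or its row- and column-corrected plate score outside the 99.7% band of the plate's sample wells, on either side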
Target sequence (P21728 whole entry, looked up): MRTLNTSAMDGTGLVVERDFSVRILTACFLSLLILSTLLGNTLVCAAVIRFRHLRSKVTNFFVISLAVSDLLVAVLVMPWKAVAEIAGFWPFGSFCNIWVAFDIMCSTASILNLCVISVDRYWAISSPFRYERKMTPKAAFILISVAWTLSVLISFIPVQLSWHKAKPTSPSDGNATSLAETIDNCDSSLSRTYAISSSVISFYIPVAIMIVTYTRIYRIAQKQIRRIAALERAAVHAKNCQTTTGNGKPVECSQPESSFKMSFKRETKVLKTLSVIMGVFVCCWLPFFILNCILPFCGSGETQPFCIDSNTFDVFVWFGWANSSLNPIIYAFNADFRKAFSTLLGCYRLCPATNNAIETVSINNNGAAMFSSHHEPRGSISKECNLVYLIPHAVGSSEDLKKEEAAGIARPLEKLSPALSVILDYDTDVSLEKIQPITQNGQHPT
PLAP act: human PLAP activation | 96,000 tested, 1.2% active | AID 696 | P05187 | activation fold at 20 µM | purified PLAP enzyme, luminescent substrate read-out; hits give high values; in the data active means activation fold above about 2
An asterisk follows results filed as active; . = no result given. Unless noted, no stated cut-off is given here; in the data, active means inhibition above about 30%; inactive means the rest.

SMILES	Cav32 inh	PostGolgi yeast	DAT uptake mod	PostGolgi ctrl	D1 mod	PLAP act
Cc1cc(C(F)(F)F)nc(NCc2ccc(F)cc2)n1	-5.37*	1.9	-0.859	10.8	-0.0142	0.9
CCOC(=O)N1CCC2(CC1)C(C#N)=C(N)Oc1c2sc2nc(C)cc(C)c12	0.332	10.1	0.611	55.1*	3.21	0.9
Cc1ccc(N2C(=O)[C@@H]3[C@H](C2=O)[C@H]2C=CC=NN2[C@@H]3C(=O)Nc2ccc(Cl)cc2)cc1	-0.944	-1.6	0.621	-1.5	.	1.4
Cc1ccc(CNC(=O)c2cc3c(C)nc4ccccc4c3o2)cc1	-1.06	0.7	1.31	14.2	.	1.2
CCCCCCC1CCC(C(=O)NC(CCSC)C(=O)NC(C(=O)OC)C(C)C)CC1 (stereo not drawn)	-6.78*	14.7	-1.64	-4.8	.	2.2*
CCOC(=O)c1c(-c2ccccc2)csc1NC(=O)CSc1nnnn1C	-3.67	2.7	-0.311	37.9*	0.384	1.6
COc1ccc(Nc2ccnc3ccccc23)cc1	0.278	-44.9	1.48	1.9	-3.67*	0.9
Cc1cc(=O)n(C)c(=O)n1CC(=O)N1CCCCCC1	0.071	-5.0	1.34	7.0	1.87	1
COC(=O)c1[nH]c2cc(C)ccc2c1NC(=O)CN1CCc2cc(OC)c(OC)cc2C1	0.155	10.4	1.4	16.6	0.296	1.5
CCC(C)NC(=O)c1ccccc1NS(=O)(=O)c1ccc(OC)c(OC)c1 (stereo not drawn)	0.0235	-3.1	-0.304	14.9	-0.0146	1.2
O=C(NCCO)c1ccc2nc(-c3ccco3)c(-c3ccco3)nc2c1	0.497	-11.7	-0.675	1.9	.	1.2
Cc1ccc(C(=O)Nc2ccc(Cc3ccncc3)cc2)cc1[N+](=O)[O-]	.	87.2*	.	49.9*	.	0.9
CCn1cc(C(=O)NCc2cccs2)c(=O)c2ccc(C)nc21	-2.82	-2.2	2.89*	12.1	1.31	0.9
Cc1ccc(OCc2nnc(SCC(=O)c3ccccc3)n2Cc2ccco2)cc1	-4.54*	0.3	0.208	18.0	0.327	1.4
O=C(c1ccccc1C(=O)N1CCN(c2ccccc2F)CC1)N1CCN(c2ccccc2F)CC1	-3.86*	9.0	-0.166	12.7	1.73	1.5
COc1ccc(C2=CC(=O)OC3(CCCC3)O2)cc1	0.0137	4.7	0.232	13.9	.	0.7
CC(=O)N1C(C(=O)O)CSC1c1ccc(C)cc1 (stereo not drawn)	0.328	-6.8	0.0396	-3.9	.	1.1
CCOC(=O)N1CCC(NC(=O)CSCc2nc(-c3ccc(OC)c(OC)c3)oc2C)CC1	.	-6.8	.	4.5	1.31	1.3
O=c1c2c([nH]c3ccc(Br)cc13)CCCC2	-0.0725	.	-1.84	.	-1.81	0.8
COc1ccccc1NS(=O)(=O)c1cc([N+](=O)[O-])ccc1N/N=C/c1c[nH]c2ccccc12	0.398	3.0	-0.0587	30.8*	.	1
COc1ccc(C2C(C#N)=C(/N=C/N3CCN(C)CC3)OC3=C2C(=O)CC(C)(C)C3)cc1OC (stereo not drawn)	0.196	-1.4	1.28	-0.8	0.199	1.7
CC(C)C[C@H](NC(=O)c1[nH]cnc1C(=O)Nc1ccccc1)C(=O)OC(C)(C)C	1.58	.	1.95	.	.	.
Cc1cccc(N(CC(=O)NC2CCCC2)C(=O)CCCC(=O)Nc2ccccn2)c1	0.337	-7.1	0.819	8.6	0.0867	2*
COc1ccc(C(=O)Nc2nc3ccccc3[nH]2)cc1OC	-1.12	0.5	0.00617	-3.6	-1.93	.
O=C(CSCC(=O)N1CCCCC1)Nc1nc(-c2ccc(Cl)s2)cs1	-5.18*	32.2*	0.782	71.6*	.	1.3
SMILES	Cav32 inh	PostGolgi yeast	DAT uptake mod	PostGolgi ctrl	D1 mod	PLAP act
O=C(NC(=O)c1cccc(Cl)c1)OC[C@@H]1CCCN2CCCCC12 (stereo partly drawn)	0.917	-5.6	-0.354	1.9	.	0.9
COc1ccc(C2C(C#N)=C(N)N3C(=C2C#N)Sc2ccccc23)cc1 (stereo not drawn)	-0.711	-7.5	0.164	30.3*	0.391	1
N#CC1=C(SCc2ccccc2Cl)NC(=O)C(C(N)=O)C1 (stereo not drawn)	0.0199	-12.1	-1.74	-1.3	-0.469	1.5
CCCc1ccc(Oc2c(-c3ccc(O)c(C)c3O)n[nH]c2C)cc1	-1.75	79.8*	0.493	65.2*	0.228	1.8
O=C1C2=C(Nc3ccccc3SC2c2ccco2)c2ccccc21 (stereo not drawn)	-5.14*	12.3	-0.254	71.9*	-0.765	0.9
Cc1nn(C)cc1CNC(=O)c1cnn2c1NC(c1ccc(Br)cc1)CC2C(F)(F)F (stereo not drawn)	-0.847	1.8	-0.378	9.6	0.00549	1.6
O=C(Nc1ncc(Br)s1)C(Cc1ccccc1)n1cccc1 (stereo not drawn)	-4.48*	86.8*	-0.0492	89.1*	-0.245	1.4
COc1nnc(-c2ccc(N3CCCCC3)c(NC(C)=O)c2)c2ccccc12	1.11	-1.0	2.13	10.7	.	1.7
CCCc1cc(C(=O)Nc2cccnc2Cl)no1	-0.289	-0.3	-0.214	30.2*	.	1.2
Cc1ccccc1NS(=O)(=O)c1ccc(OCC(=O)N2CCCCC2)cc1	0.924	-0.2	1.47	-3.7	.	1
COc1cc([N+](=O)[O-])cc(CN2CCCCC2)c1O	0.387	-2.0	-1.22*	18.6	.	0.8
Cc1c(C(=O)NCc2ccc3c(c2)cc(C)n3C)cccc1[N+](=O)[O-]	0.0734	.	-0.511	.	.	.
CCCOC1(NC(=O)c2ccccc2)C(C)=CC(=O)C=C1C	-0.0188	7.1	0.642	-2.2	-3.16*	0.9
CC(CN1CCCC(C(N)=O)C1)c1ccccc1 (stereo not drawn)	0.526	-5.1	-1.37	0.5	-3.43*	1.4
CC#CCCCC(=O)Nc1ccc(C(=O)O)cc1	0.71	0.2	-0.16	3.7	-3.09*	0.8
Nc1cc(OC(=O)c2cccs2)nn1S(=O)(=O)c1ccccc1	-0.142	1.1	1.26	10.8	-5.32*	0.9
Fc1ccccc1N1CCN(C(c2ccccn2)c2nnnn2C2CCCCC2)CC1 (stereo not drawn)	-2.03	5.1	0.0601	40.5*	1.2	1.7
CCC(=O)Nc1cccc(NC(=O)c2ccc(C)c([N+](=O)[O-])c2)c1	1.26	-6.0	0.0523	0.7	.	0.9
CCOC(=O)CSc1nnc(CNc2ccc(Cl)cc2)n1Cc1ccccc1	-0.821	.	0.184	.	.	.
O=C(C(Cl)Cl)N1c2ccccc2OCC1c1ccccc1 (stereo not drawn)	.	2.3	-0.0782	5.8	.	1.1
CCc1ccc2c(COC(=O)c3n[nH]c4ccccc34)cc(=O)oc2c1	-0.0185	-4.0	-0.643	37.3*	-0.535	1.6
Cc1c(Cl)cccc1NC(=S)NCc1ccccc1	-2.04	.	0.516	.	.	.
CCn1c(SCC(=O)NC(C)(C)C)nnc1-c1ccccn1	-0.383	-4.9	-0.399	7.4	.	1
O=C1[C@H]2[C@H](C=CC[C@H]2C(=O)N2CCOCC2)CCN1Cc1ccccc1	-1.01	.	-0.619	.	.	.
O=C(COc1ccccc1)N1CCN(C(=O)c2cccs2)CC1	0.259	4.2	-0.0609	8.5	-0.452	0.8
O=C(Nc1cc(C(F)(F)F)ccc1-n1cncn1)c1ccc(-c2ccccc2)cc1	0.193	76.3*	.	13.0	.	0.9
